In the library only some 2.9% were active in any assay of this set; here they are far more common.
DRD3 antagonist = D3 dopamine receptor (human) antagonism. P35462. D3R cells, DiscoveRx beta-arrestin luminescence, antagonist mode; stronger effect = lower value. max response, negative = inhibition, %. 360,000 tested, 2.5% active. AID 652054; in the data active means max response below about -50%; inconclusive means no clear call, values can overlap the other calls; further: on the % scale 0 is the no-effect control and ±100 the full control effect
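Cells expressing the human receptor were seeded at 1500 cells/well, incubated overnight at 37 degrees C in 5% CO2, then exposed to library compounds with dopamine controls for 90 minutes at 37 degrees C before luminescent detection.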
TRPML1 agonist = human mucolipin-1 channel agonism; activation, % (concentration not given with the values); Q9GZU1; AID 624414; TRPML1-expressing cells, Ca2+ dye fluorescence, FDSS; 410,000 tested, 0.12% active; in the data active means activation above about 50%; inconclusive means mostly about 30% to 49%; further: 0% is about no effect
Target sequence (Q9GZU1 whole entry, looked up): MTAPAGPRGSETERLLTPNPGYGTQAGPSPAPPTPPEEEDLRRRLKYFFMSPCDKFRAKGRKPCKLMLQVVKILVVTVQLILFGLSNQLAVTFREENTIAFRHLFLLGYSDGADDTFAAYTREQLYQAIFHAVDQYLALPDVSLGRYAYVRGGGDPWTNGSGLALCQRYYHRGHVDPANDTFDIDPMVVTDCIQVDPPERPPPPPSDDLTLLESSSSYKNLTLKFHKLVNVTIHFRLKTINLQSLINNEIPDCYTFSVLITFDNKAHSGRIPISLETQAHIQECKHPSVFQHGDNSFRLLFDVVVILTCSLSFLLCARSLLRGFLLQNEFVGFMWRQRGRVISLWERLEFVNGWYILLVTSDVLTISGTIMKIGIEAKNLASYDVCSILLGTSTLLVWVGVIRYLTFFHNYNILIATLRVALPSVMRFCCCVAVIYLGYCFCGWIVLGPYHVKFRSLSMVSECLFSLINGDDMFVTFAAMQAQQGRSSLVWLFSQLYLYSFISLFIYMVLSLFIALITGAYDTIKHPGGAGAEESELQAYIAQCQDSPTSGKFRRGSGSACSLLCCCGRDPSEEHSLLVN
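In this qHTS format, compounds were pin-transferred onto Ca8-dye-loaded TRPML1-DL cells induced with Tet overnight, and intracellular Ca2+ fluorescence was recorded kinetically for 110 s after a 10 s baseline. A subsequent 4uM final 54-4 (EC80) addition followed by a second 110 s read served as the antagonist phase.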
TRPML1 blocker = human mucolipin-1 channel inhibition; AID 624415; activity change, negative = inhibition, % (concentration not given with the values); Q9GZU1; 390,000 tested, 0.02% active; TRPML1-inducible cells, Ca2+ dye fluorescence, FDSS; stronger effect = lower value; inhibition of EC80 agonist-evoked calcium signal; in the data active means activity change below about -50%; inconclusive means between about -30% and that limit;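 further: stimulus is agonist 54-4 at its EC80 concentration; on the % scale 0 is the no-effect control and ±100 the full control effect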
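Tet-induced TRPML1-DL cells loaded with Ca8 no-wash calcium dye were read kinetically on FDSS. Compound addition was followed by EC80 agonist 54-4 (4 uM final); inhibition was read over 110 s.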
D3 ag = D3 dopamine receptor (human) agonism; max activation, %; P35462; D3R DiscoveRx beta-arrestin cells, luminescence, 90 min; AID 652048; 410,000 tested, 0.58% active; in the data active means max activation above about 30%; further: 0% is about no effect
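Cells at 1500/well, incubated overnight, then treated with pinned compounds (dopamine as control) for 90 min at 37 degrees C. DiscoveRx reagent added for 30 - 60 minutes at room temperature; luminescence read.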
Numbers without * were called inactive.

Screening CC(=O)n1cc([C@@H]2C=C(C(=O)N3CCN(Cc4ccccc4)CC3)O[C@H](OCc3ccc(CO)cc3)C2)c2ccccc21 returned DRD3 antagonist -61*, TRPML1 agonist -1, TRPML1 blocker 14 and D3 ag -62.
`Oc1ccc(N2CCN(C(c3ccc(Cl)cc3)c3nnnn3Cc3ccc(F)cc3)CC2)cc1` (stereo not given) gave TRPML1 agonist 0.
For CN(Cc1ccco1)C(=O)c1ccc2c(c1)N(Cc1ccccc1F)C(=O)c1ccccc1S2 the results were TRPML1 agonist 3, TRPML1 blocker 54 and D3 ag -18.
Screening O=S(=O)(c1ccccc1Br)N1CCN(c2nc(-c3cccs3)nc3ccccc23)CC1 returned TRPML1 agonist 0.
CCOC(=O)[C@H]1[C@H]2COc3ccc(C)cc3[C@@H]2N2C(=O)c3ccc(C)cc3NC(=O)[C@@]12C was read as DRD3 antagonist 0, TRPML1 agonist 1, TRPML1 blocker -5 and D3 ag -10.
`COc1ccc2cc(C3c4cc(OC)c(OC)cc4CCN3C(=O)c3ccco3)c(=O)[nH]c2c1` (stereo not given) gave DRD3 antagonist -12, TRPML1 agonist 2, TRPML1 blocker 13 and D3 ag 4.
For O=C(O)c1ccc(NC2=C(Cl)C(=O)c3ccccc3C2=O)cc1 the results were DRD3 antagonist inconclusive, TRPML1 agonist 2, TRPML1 blocker 58 and D3 ag -23.
COc1ccc(/C=C/C(=O)c2c(O)c(OC)c3occc3c2OC)cc1OC was read as TRPML1 agonist 0.
`CC1CCN(C(C)C(=O)Nc2ccccc2-c2ccccc2)CC1` (stereo not given) gave DRD3 antagonist -56*, TRPML1 agonist 1, TRPML1 blocker 1 and D3 ag -6.
`Cc1sc2nc(C3CC3)nc(SCC(=O)N3c4ccccc4CC3C)c2c1C` (stereo not given) gave DRD3 antagonist 54, TRPML1 agonist 0, TRPML1 blocker -13 and D3 ag 42*.
Screening COCCn1c(=O)[nH]c2cc(C(=O)NCCN3CCN(c4ccccc4F)CC3)ccc2c1=O returned DRD3 antagonist -56*, TRPML1 agonist 0, TRPML1 blocker 7 and D3 ag 13.
For CN1CCN(c2ccc([N+](=O)[O-])c(-n3nc(-c4ccccc4)c4ccccc4c3=O)c2)CC1 the results were DRD3 antagonist -53*, TRPML1 agonist 0, TRPML1 blocker -7 and D3 ag 2.
`CN(C)CCCNC(=O)N1c2ccccc2C=Cc2ccccc21` gave DRD3 antagonist -52*, TRPML1 agonist 1, TRPML1 blocker 13 and D3 ag -9.
Screening CCN1CCN(Cc2ccc(NC(=O)c3ccc(C)c(NC(=O)c4ccc5n[nH]nc5c4)c3)cc2C(F)(F)F)CC1 returned DRD3 antagonist inconclusive, TRPML1 agonist 0, TRPML1 blocker -1 and D3 ag -11.
C=CCN1[C@@H](C(C)C)COCCS1(=O)=O was read as TRPML1 agonist -1.
Screening COCc1cc(=O)n2[nH]c(C)c(-c3ccc(Cl)cc3)c2n1 returned DRD3 antagonist -60*, TRPML1 agonist -1, TRPML1 blocker -2 and D3 ag 2.
Screening CC(C)N1CCc2c(sc(NC(=O)c3ccc4ccccc4c3)c2C(N)=O)C1 returned DRD3 antagonist -17, TRPML1 agonist 9, TRPML1 blocker 1 and D3 ag -11.
`COc1cccc(-c2sc3ccc(OC)cc3c2C#CCCO)c1` gave DRD3 antagonist 10, TRPML1 agonist 2, TRPML1 blocker 12 and D3 ag 1.
For COc1ccccc1/C=C/C(=O)c1cc(Br)ccc1OC(=O)c1ccco1 the results were DRD3 antagonist -56*, TRPML1 agonist 0, TRPML1 blocker 1 and D3 ag -4.
Cc1cc(C)nc(N/N=C/c2cccc(Cl)c2)n1 was read as DRD3 antagonist -9, TRPML1 agonist 0, TRPML1 blocker 14 and D3 ag -1.
For O=[N+]([O-])c1cc(CN2CCN(c3cccc(C(F)(F)F)c3)CC2)c2cccnc2c1O the results were DRD3 antagonist -106*, TRPML1 agonist 0, TRPML1 blocker 43 and D3 ag -27.
Screening COc1ccc(Nc2ncnc3c2nc2n3CCCC2)cc1Cl returned TRPML1 agonist 1, TRPML1 blocker 15 and D3 ag 1.
Screening O=Cc1c(Cl)nc2ccccn2c1=O returned DRD3 antagonist -67*, TRPML1 agonist 3, TRPML1 blocker -21 and D3 ag -5.
Screening c1ccc(-c2ccc(-c3csc4ncnc(Sc5nnnn5-c5ccccc5)c34)cc2)cc1 returned TRPML1 agonist 0.
`Cc1ccc(C(=O)c2cn(CC(=O)NCc3ccccc3Cl)c3nc(C)ccc3c2=O)cc1` gave TRPML1 agonist 1, TRPML1 blocker 6 and D3 ag 5.
For CCN1CCN(c2ncc(C(=O)Nc3cc(Cl)ccc3OC)c3ccccc23)CC1 the results were DRD3 antagonist 7, TRPML1 agonist 2, TRPML1 blocker 8 and D3 ag -9.
Screening Cn1c(Cn2c(=O)sc3ccccc32)nnc1SCC(=O)NCc1ccccc1 returned DRD3 antagonist -63*, TRPML1 agonist 0, TRPML1 blocker 39 and D3 ag -9.
Cc1cccc(C)c1NC(=O)CN(C)S(=O)(=O)c1ccc2c(c1)n(C)c(=O)c(=O)n2C was read as TRPML1 agonist 0, TRPML1 blocker 6 and D3 ag -11.
`O=c1cc(CN2CCCCCC2)nc2sccn12` gave DRD3 antagonist -5, TRPML1 agonist -1, TRPML1 blocker 16 and D3 ag -6.
Screening COc1cccc(CNS(=O)(=O)c2ccccc2Br)c1OC returned DRD3 antagonist 6, TRPML1 agonist -1, TRPML1 blocker 11 and D3 ag 32*.
Screening CC1CCN(CCCOc2ccc(Br)cc2Cl)CC1 returned DRD3 antagonist -62*, TRPML1 agonist 0, TRPML1 blocker 11 and D3 ag -15.
Screening CN1CCN(C(=O)c2ccc(-c3ccc(F)c(F)c3)c3ccoc23)CC1 returned DRD3 antagonist -59*, TRPML1 agonist 0 and D3 ag -11.
`CCc1cccc(OCCCCNCCOC)c1` gave DRD3 antagonist -67*, TRPML1 agonist 3, TRPML1 blocker 0 and D3 ag -13.
For Cc1cccc(N=C2NC(=O)/C(=C/c3cccnc3)S2)c1C the results were DRD3 antagonist -61*, TRPML1 agonist 1, TRPML1 blocker -12 and D3 ag -4.
For CCC(Sc1nncn2c1cc1oc(C)cc12)C(=O)Nc1ccc(F)cc1 (stereo not given) the results were TRPML1 agonist 0, TRPML1 blocker -3 and D3 ag 5.
